Hits are enriched below; roughly 2.4% of the tested compounds scored in any of these assays.
FEN1 inh: qHTS Assay for the Inhibitors of Human Flap endonuclease 1 (FEN1); Potency, µM (titrated, usually from 114 µM), most hits filed as inhibitors; 390,000 tested, 0.35% active; Recombinant FEN1 flap cleavage, fluorescence, 15 min; AID 588795, 2011; further: nearly all actives have a fitted effect of over 65% in size
Target sequence (P39748 whole entry, looked up): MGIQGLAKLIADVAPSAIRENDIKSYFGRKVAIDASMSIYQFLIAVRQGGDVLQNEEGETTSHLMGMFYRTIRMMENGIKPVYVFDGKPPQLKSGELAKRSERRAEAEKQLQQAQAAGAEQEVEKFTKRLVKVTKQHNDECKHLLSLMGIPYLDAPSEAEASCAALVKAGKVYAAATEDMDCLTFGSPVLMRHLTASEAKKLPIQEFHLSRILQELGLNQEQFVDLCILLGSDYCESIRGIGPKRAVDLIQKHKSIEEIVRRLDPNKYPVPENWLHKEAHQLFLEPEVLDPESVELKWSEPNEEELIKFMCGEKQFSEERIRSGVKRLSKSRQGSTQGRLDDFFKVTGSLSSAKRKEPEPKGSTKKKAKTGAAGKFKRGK
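Reaction started by adding substrate (50 nM final) to 10 nM enzyme after 15 min room-temperature compound preincubation. Reads at 0 and 15 min, with data normalized and fitted to a four-parameter Hill equation.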
Pol eta inh-1: qHTS for Inhibitors of Polymerase Eta. 390,000 tested, 1.2% active. AID 588591, 2011. recombinant Pol eta, fluorescent DNA replication assay. Potency, µM (titrated, usually from 114 µM), usual class: inhibitors
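Fluorescent replication assay: 50 nM final substrate added after a 15 min room-temperature compound preincubation with 10 nM enzyme. Signal taken at 0 min and again at 10 min.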
WRN helicase inh: qHTS for Inhibitors of WRN Helicase. AID 651768, 2012. Potency, µM (top dose mostly 114 µM), actives largely listed as inhibitors. WRN helicase unwinding, fluorescent forked duplex, kinetic. 360,000 tested, 0.46% active; further: nearly all actives have a fitted effect of over 55% in size
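WRN at 20 nM final preincubated with compound 15 min at room temperature; reaction started with 100 nM fluorophore/quencher forked duplex oligonucleotide and 2 mM ATP final. Unwinding followed kinetically by red fluorescence (ex 525, em 598 nm).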
Pol kappa inh-1: qHTS for Inhibitors of Polymerase Kappa; DNA polymerase kappa (Homo sapiens), Q9UBT6; purified Pol kappa, fluorescent DNA synthesis assay, 10 min; Potency, µM (series often up to 107 µM), actives largely listed as inhibitors; 400,000 tested, 0.53% active
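Enzyme at 10 nM met test compounds for 15 min at room temperature. Substrate addition (50 nM final) began the reaction, which was monitored by fluorescence at 0 and 10 min.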
POLB inh: qHTS Assay for Inhibitors of DNA Polymerase Beta; Pol beta primer extension/strand displacement, fluorescence kinetic; Potency, µM (series often up to 114 µM), most hits filed as inhibitors; P06746; 340,000 tested, 1.3% active
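Values derive from four-parameter Hill fits of normalized kinetic data: reads at 0 and 10 min following addition of 50 nM substrate to 10 nM Pol beta preincubated 15 min with compound.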
Pol iota inh: qHTS for Inhibitors of Polymerase Iota. Pol iota fluorescent replication assay, 10 min. DNA polymerase iota (Homo sapiens), Q9UNA4. Potency, µM (highest dose often 115 µM), hits mostly inhibitors. 390,000 tested, 1% active
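Pol iota at 10 nM preincubated 15 min with compounds at room temperature; reaction started with fluorescent substrate, 50 nM final. Fluorescence read kinetically at 0 and 10 min; buffer-only wells as negative control.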
GALK inh confirm: Confirmation Assay for Inhibitors of Human Galactokinase (GALK). Potency, µM (series often up to 115 µM), usual class: inhibitors. 150 tested, 70% active. purified GALK, Kinase-Glo ATP depletion luminescence. shares compounds with Pol eta inh-1
GALK redox cs: Confirmatory Assay for Inhibitors of Human Galactokinase (GALK): Phenol-HRP redox assay counterscreen; shares compounds with Pol eta inh-1; Phenol red-HRP H2O2 redox cycling, absorbance 600 nm; Potency, µM (series often up to 115 µM), most hits filed as inhibitors; 150 tested, 40% active; AID 2035, 2009
HEK293 viability: Secondary Assay for Inhibitors of Human Galactokinase (GALK): HEK-293 Cell Viability Assay. shares compounds with Pol eta inh-1. HEK-293 viability, ATP luminescence (CellTiter-Glo), 24/48 h. Potency, µM (titrated, usually from 46.1 µM), most hits filed as inhibitors. 170 tested, 10% active
Pol kappa inh-2: qHTS for Inhibitors of Polymerase Kappa: Confirmatory Assay for Cherry-picked Compounds. Potency, µM, most hits filed as inhibitors. 920 tested, 76% active. shares compounds with Pol eta inh-1. AID 720501, 2013. purified Pol-kappa, fluorescent strand-displacement substrate
Pol eta inh-2: qHTS for Inhibitors of Polymerase Eta: Confirmatory Assay for Cherry-picked Compounds. 2,600 tested, 64% active. Potency, µM, hits mostly inhibitors. shares compounds with Pol eta inh-1. Pol eta primer extension, TAMRA/BHQ fluorescence, 10 min
Numbers stand for hits; – = inactive; ? = inconclusive; · = no result shown; [ ] = another dose, or the depositor's remark. The call rests on the fitted dose curve; in most records, active means well fitted curve in the direction sought with a large enough effect; inconclusive means small, poorly fitted or top-dose-only effect, or another doubt; inactive means no such curve, though single readings can be large; an effect the other way counts as inactive or inconclusive.

SMILES | FEN1 inh | Pol eta inh-1 | WRN helicase inh | Pol kappa inh-1 | POLB inh | Pol iota inh | Pol eta inh-2 | others
COc1ccccc1-c1nn2c(-c3cc(-c4ccccc4)n[nH]3)nnc2s1 | – | · | · | – | · | – | ·
Cc1occc1C(=O)Nc1cccc(/C=C/C(=O)O)c1 | – | 18µM | ? | ? | · | ? | 27
C/C=C(\C)C(=O)NCCN1C2=NC[C@@H](Cc3ccccc3)N2C[C@@H]1Cc1ccc(OC)cc1 | – | – | – | – | · | – | ·
O=C(O)c1ccc2nc(-c3cc4cc(F)ccc4oc3=O)[nH]c2c1 | – | 35.5µM | · | – | 35.5µM | ? | 60.1
CN(C(=O)/C=C/c1ccco1)c1ccccc1C(=O)O | – | 44.7µM | – | ? | 17.8µM | ? | ?
O=S(=O)(Nc1nc(-c2ccco2)c(-c2ccco2)s1)c1ccc(F)cc1F | · | 28µM | ? | · | · | · | ? | Pol kappa inh-2=?
Cc1ccc(-c2noc(CNC(=O)c3ccc(C)c(Cl)c3)n2)cc1 | – | ? | · | – | – | – | ·
Cc1ccnc(NS(=O)(=O)c2ccc(NC(=O)c3ccc(N4C(=O)CCC4=O)cc3)cc2)n1 | – | 8.9µM | ? | ? | ? | ? | 67
CCOc1ccc(CCNC(=O)c2c(C)oc3ncn(CC(C)C)c(=O)c23)cc1OCC | – | – | · | – | – | – | ·
COc1cccc(N2CCN(C(=O)c3ccc(Cl)c(S(=O)(=O)N4CCCCCC4)c3)CC2)c1 | · | – | – | · | · | · | ·
Cc1ccc(/C=C2\SC(=S)N(C3CCS(=O)(=O)C3)C2=O)cc1 (configuration not stated) | – | – | – | – | – | – | ·
COCCCNc1nc2cc(OC)c(OC)cc2c2nc(-c3ccccc3)nn12 | – | – | – | – | – | – | ·
CCOc1ccc(OCc2ccc(C(=O)O)o2)cc1 | – | 13µM | –[11.6 µM] | – | 14µM | – | 60
CCOC(=O)c1ccccc1NC(=O)c1ccc2c(SCC(=O)O)c3c(nc2c1)CCCC3 | – | 50.1µM | –[11.6 µM] | – | – | – | 75.7
CC1=C(C#N)C(=O)NC(=O)/C1=C\c1ccc(-c2cc(C)c(C)cc2[N+](=O)[O-])o1 | – | ? | ? | ? | ? | ? | ? | Pol kappa inh-2=?
Cc1ccc(-n2[nH]c(C)c(/C=N/Nc3ccc([N+](=O)[O-])cc3[N+](=O)[O-])c2=O)cc1C | – | 20µM | ? | – | – | ? | ?
CC1=C(C(=O)NCc2cccc(F)c2)C2(CCCCC2)OC1=O | – | – | · | – | – | – | ·
CCN1C(=O)/C(=C\c2ccc(-c3ccc([N+](=O)[O-])cc3OC)o2)SC1=Nc1cccc(C(=O)O)c1 | ? | 28µM | –[11.6 µM] | – | ? | ? | 76
O=C(Nc1cc([N+](=O)[O-])ccc1O)c1cccc(C(=O)Nc2cc([N+](=O)[O-])ccc2O)c1 | ? | ? | –[11.6 µM] | – | – | – | ?
O=C1CSC(=S)N1/N=C/C=C/c1ccccc1 | – | 14µM | – | ? | 28µM | 20µM | ?
CCCCN1CC(c2nc3ccccc3n2CCCCOc2c(C)cccc2C)CC1=O (configuration not stated) | – | – | · | – | – | – | ·
COCc1cc(C)n(CC(=O)N/N=C/c2ccc(-c3ccc(Cl)c(C(=O)O)c3)o2)c(=O)c1C#N | – | 10µM | ? | ? | 20µM | 22µM | 43
COCCN(C(=O)COC(=O)Cc1coc2cc3c(cc12)CCC3)c1c(N)n(Cc2ccccc2)c(=O)[nH]c1=O | – | 20µM | ? | ? | · | 28µM | 76
COCCCN(C(=O)c1cc(-c2ccco2)nc2ccccc12)c1c(N)n(Cc2ccccc2)c(=O)[nH]c1=O | – | 25µM | – | ? | · | 40µM | ?
Cc1cn([C@H]2C[C@H](O)[C@@H](CNC(=O)[C@H](N)Cc3cscn3)O2)c(=O)[nH]c1=O | · | – | – | · | · | · | ·
SMILES | FEN1 inh | Pol eta inh-1 | WRN helicase inh | Pol kappa inh-1 | POLB inh | Pol iota inh | Pol eta inh-2 | others
CCOc1ccc(Cc2c(C)[nH]c3ccc(C(=O)O)cc3c2=S)cc1 | – | 50µM | ? | ? | ? | ? | ?
Cc1ccn2cc(CC(=O)O)nc2c1 | – | 14µM | – | ? | 13µM | ? | 67
C=CCN(CC=C)S(=O)(=O)c1ncn[nH]1 | – | 8.9µM | – | ? | ? | ? | ?
CCCN(C(=O)c1cccs1)c1c(N)n(Cc2ccccc2)c(=O)[nH]c1=O | – | – | – | – | · | – | ·
CCOCCCN(Cc1ccco1)S(=O)(=O)c1cc2c(cc1Cl)NC(=O)CO2 | – | 79µM | · | – | ? | ? | ? | Pol kappa inh-2=?
O=C(O)c1ccc2c(=O)n3cc(C(=O)c4ccccc4O)cc(Cl)c3nc2c1 | 35µM | 8.9µM | – | – | ? | ? | 12
Nc1cc2c(cc1[N+](=O)[O-])OCO2 | – | 44.7µM | – | ? | 28.2µM | ? | ?
COc1cccc(C(C(=O)NCc2ccccc2)N(C(=O)Cn2nnc3ccccc32)c2cccc(C(C)=O)c2)c1 (configuration not stated) | – | – | · | – | – | – | ·
COc1ccccc1CNC(=O)COCc1cc(-c2cccs2)on1 | – | – | · | – | – | – | ·
COc1ccc(/C=C2\SC(=S)N(NS(=O)(=O)c3ccccc3)C2=O)c(OC)c1 | – | ? | –[11.6 µM] | – | – | – | ·
NC1(C(=O)O)C[C@H](C(=O)O)[C@H](C(=O)O)C1 (some centres not stated) | · | · | · | –[19.4 µM] | · | · | ·
Cc1ccc(N2CCN(C(=O)C(=O)c3cccc([N+](=O)[O-])c3)CC2)cc1 | · | · | – | · | · | · | ·

Screening data: PubChem, National Center for Advancing Translational Sciences (NCATS)
